Our source for the growth values is PubChem BioAssay (NCI).

Where “and” joins values, the source holds several entries; their conditions need not be identical. Equal entries are not always repeated. About 83,000 compounds went through this panel and 20% of them were active in at least one assay; those are over-represented in the sample as a whole.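 A percent growth of 40 corresponds to 60% growth inhibition; 0 means no net growth; -100 means all cells died. Active threshold: below 10.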 A number with no mark means an inactive call. Calls of active or inactive are those of the source.

For the experiment, the system named is HL-60(TB) leukemia. As to the kind of experiment: NCI-60 one-dose screen, 48 h (100 = growth as untreated, 0 = no growth, -100 = all killed). The conditions noted are these: 10 µM unless noted.
As to `O=C1NN(C(=O)c2ccccc2)C(c2ccc(Cl)c(Cl)c2)=C/C1=C\c1ccccc1[N+](=O)[O-]`, the growth is 12.7% [6.75 µM].
Consider `N/C(=N\C(N)=N\c1nc2ccccc2s1)c1cccc(Br)c1`, for which the growth is 95.4%.
Regarding `Nc1nc2c(s1)CCc1cn(S(=O)(=O)c3ccccc3)cc1-2`, the growth is 70.6% and 76.2%.
Take `Oc1ccc(CN(Cc2ccc(C(F)(F)F)cc2)Cc2ccc(O)c3ncccc23)c2cccnc12`: the growth was -11% (active).
Consider `C=C1C(=O)O[C@H]2[C@H]1CC/C(COC(=O)NCc1ccc(OC)cc1)=C\CC[C@@]1(C)O[C@@H]21`, for which the growth is 11.1%.
Under `CCC1S/C(=N\N=C(/C)c2ccc[nH]2)N(c2ccccc2)C1=O` (stereo not given) stands -63.7% (active).
For `O=C(NCCNc1nccc(-c2c(-c3cccc(O)c3)nc3sccn23)n1)c1cccc(C(F)(F)F)c1`, the growth is 95.5%.
Turning to `COc1ccc2nc(C)cc(Nc3ccc(Cl)cc3)c2c1`, the growth is 95.6%.
Under `CCN(CC)CCOc1ccc(NC(=O)C(C(C)C)N2C(=O)/C(=C/c3ccc(Br)cc3)SC2=S)cc1` (stereo not given) stands 27.6%; under `CCCCNC(=O)Oc1ccc2c(=O)c3sc4c(=O)c5ccccc5c(=O)c4c3c(=O)c2c1`, -43.3% (active).
Turning to `CC1(C)CN(Cc2ccccc2)CCN1Cc1ccccc1`, the growth is 100%.
Under `COc1ccc(CNC(=O)[C@H](O)[C@@H](N)Cc2ccccc2)cc1` stands 102%; under `Cc1c2c(nn1C(=O)c1nn(-c3ccc(Cl)cc3)cc1O)-c1ccccc1CC2`, -43.4% (active).
As for `COc1ccc(-c2cn(-c3ccccc3)c(-c3ccccc3)n2)cc1OC`, the figure is 8.37% (active); as for `COCCOC(=O)NC(=O)Nc1ccc(/C(=N/O)c2ccc(Cl)cc2)cc1`, -20.4% (active).
Take `COc1cc(N=C2C(=O)N(Cc3ccccc3)c3ccccc32)cc(OC)c1OC`: the growth was 69.9%.
As for `CC(C)(C)Nc1c(-c2cccs2)nc2ncccn12`, the figure is 66.6%.
In the case of `O=C(N/N=C/c1ccc(F)cc1)c1ccc(C(F)(F)F)nc1Nc1cccc(C(F)(F)F)c1`, the growth is -37.2% (active).
Consider `COc1cccc(CC(C)=C(c2ccc(OCCN(C)C)cc2)c2ccc(OCCN(C)C)cc2)c1`, for which the growth is -62.5% (active).
As to `O=C1Cc2ccccc2C(=O)O1`, the growth is 89.1%.
For the compound `CCOC(=O)C(=Cc1cccc(Br)c1)C(=O)OCC`, the growth is -6.91% (active).
Consider `O=c1c(-c2nc3ccccc3[nH]2)cc2ccccc2n1Cc1cn(Cc2ccc(F)cc2)nn1`, for which the growth is 0.035% (active).
On to `CC1(C)C2CC1C1(/C=N/NC(N)=S)C(C2)C(C#N)(C#N)C1(C#N)C#N` (stereo not given), for which the growth was 13.5%.
Turning to `c1cnc2c(-c3nc4ccc5[nH]ncc5c4c4c3CCCC4)c[nH]c2c1`, the growth is 41.5%.
With `COC(=O)/C=C1\S/C(=N\NS(=O)(=O)c2ccc(C)cc2)N(c2ccccc2)C1=O`, the growth is 105%.
Under `Cc1cc(C(=O)NN)c(C#N)c(=O)[nH]1` stands 111%; under `COC(=O)CCCNC(=O)C(=O)c1c(O)c(O)c(C(C)C)c2cc(C)c(-c3c(C)cc4c(C(C)C)c(O)c(O)c(C(=O)C(=O)NCCCC(=O)OC)c4c3O)c(O)c12`, 11.3%.
As to `NC(=O)c1c(NC(=O)c2ccc(OCC3CCCO3)cc2)sc2c1CCCC2` (stereo not given), the growth is 53.8%.
With `O=C(Nc1ccc(Cl)cc1)Nc1ccc(Cl)c(C(F)(F)F)c1`, the growth was -60.8% (active).
With `CCOC(=O)C1=C(NC)OCC1=O`, the growth was 91.7%.
With `COc1cc(-c2csc(NC(=O)Nc3ccc(Cl)cc3)n2)cc(OC)c1OC`, the growth was 2.62% (active).
As for `Cc1[c-]onc1C.Cc1[c-]onc1C.[Ag].[Ag].[NH-]S(=O)(=O)c1ccc(N=Nc2cc(N=Nc3ccc(S([NH-])(=O)=O)cc3)c3c(NC(=O)C(Cl)Cl)cccc3c2OC(=O)C(Cl)Cl)cc1`, the figure is 38.1%; as for `O=C(Cn1cc(CN2CCCCCC2)nn1)Nc1ccc2c(ccn2Cc2ccccc2)c1`, 92.2%.
On to `CCC1(C(N)=O)CC2C=CC1CC2` (stereo not given), for which the growth is 110%.
On to `Oc1c(Cl)cc(Cl)c(Cl)c1CNCCNCc1c(O)c(Cl)cc(Cl)c1Cl`, for which the growth was -10.5% (active).
In the case of `N=C(N)c1ccc(-c2ccc(-c3ccc(F)cc3)o2)o1`, the growth is -44.2% (active).
As for `Cc1cc(C(C)(C)c2cc(C)c(O)c(CN(C)C)c2)cc(CN(C)C)c1O`, the figure is 81.1%.
As for `CC(C)OC(=O)c1ccc2[nH]c(O)c(C(=Nc3ccc(N(C)C(=O)CN4CCN(C)CC4)cc3)c3ccccc3)c2c1`, the growth was -50.2% (active).
Under `COC12C=C/C(=C(/C(=O)OCc3ccncc3)C(=O)CCCCCCCCC3(OC)C=C/C(=C(/C(=O)OCc4ccncc4)C(=O)CCCCCCCC1)O3)O2` stands -22.9% (active).
Under `CCOC(=O)c1cc2c(n1Cc1ccccc1)-c1oncc1CCC2` stands 33.9%.
